Results on 8 compounds are retold here after PubChem BioAssay (NCI).

The panel holds about 83,000 compounds, 20% with a hit somewhere; the sample as a whole holds those more often.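 A percent growth of 40 corresponds to 60% growth inhibition; 0 means no net growth; -100 means all cells died. Active threshold: below 10.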 A number with no mark means an inactive call. Activity calls are given as the source filed them.

Some test systems named below: NCI-H23 lung; NCI-H322M lung; HOP-62 NSCLC; NCI-H460 lung; HOP-92 NSCLC; NCI-H522 lung; A549/ATCC NSCLC; 786-0 renal; COLO 205 colon; DU-145 prostate; K-562 leukemia; MALME-3M melanoma; MDA-MB-231 breast; RXF 393 renal; SF-268 CNS; SF-295 CNS; SF-539 CNS; UACC-257 melanoma; M14 melanoma; HCT-15 colon.
Holding throughout (experiment): NCI-60 one-dose screen, 48 h (100 = growth as untreated, 0 = no growth, -100 = all killed)
Common to all, as to conditions: 10 µM unless noted

As for `N#C/C(=C1\SC(=O)CN1c1ccccc1)c1nc2ccccc2s1`, the growth in the assay with NCI-H23 lung was 75.8%; in the assay on NCI-H322M lung it was 102%; with HOP-62 NSCLC it was 94.4%; with NCI-H460 lung, 97.1%; in the assay with HOP-92 NSCLC, 102%; in the assay on NCI-H522 lung, 80.5%. Besides, the growth in the assay on A549/ATCC NSCLC was 97%; in the assay on 786-0 renal, 102%; in the assay with COLO 205 colon, 103%; with DU-145 prostate, 99.7%; with K-562 leukemia, 82.8%; in the assay with MALME-3M melanoma, 99.3%. The growth in the assay on MDA-MB-231 breast is 85.5%; in the assay on RXF 393 renal it was 105%; in the assay with SF-268 CNS, 103%; in the assay on SF-295 CNS, 84.2%; in the assay with SF-539 CNS, 97.6%; in the assay on UACC-257 melanoma it was 97%. For the same compound, the growth is 91.2% in the assay on M14 melanoma and 95.8% in the assay on HCT-15 colon.
With `CCn1c(SCC(=O)Nc2cc(C(F)(F)F)ccc2Cl)nc2ccccc2c1=O`, the growth is 70.9% with NCI-H23 lung; 78.8% in the assay with NCI-H322M lung; 64.2% in the assay with HOP-62 NSCLC; 28.6% in the assay with NCI-H460 lung; 9.17% (active) in the assay with HOP-92 NSCLC; 50.7% with NCI-H522 lung. Also, the growth with A549/ATCC NSCLC is 50.5%; with 786-0 renal, 56.4%; in the assay with COLO 205 colon, 52.6%; with DU-145 prostate it was 38.2%; in the assay on K-562 leukemia, -46.2% (active); with MALME-3M melanoma, -15.6% (active). Moreover, the growth is -25.6% (active) in the assay on MDA-MB-231 breast; 44.4% in the assay with RXF 393 renal; 32.6% in the assay with SF-268 CNS; 67.3% in the assay on SF-295 CNS; 69.1% with SF-539 CNS; -32% (active) in the assay on UACC-257 melanoma. Further, the growth is -67% (active) in the assay on M14 melanoma and 36.7% in the assay on HCT-15 colon.
As to `O=c1oc2ccc(Cl)cc2c(=O)n1-c1ccc(I)cc1F`, the growth was 2.29% (active) in the assay with NCI-H23 lung; 6.37% (active) with NCI-H322M lung; 0.787% (active) with HOP-62 NSCLC; 2.33% (active) in the assay on NCI-H460 lung; -16.5% (active) in the assay with HOP-92 NSCLC; -15.5% (active) in the assay on NCI-H522 lung. Besides, the growth with A549/ATCC NSCLC is 7.89% (active); in the assay with 786-0 renal, 2.82% (active); with COLO 205 colon, 53%; in the assay on DU-145 prostate, 15.6%; with K-562 leukemia, 7.73% (active); in the assay on MALME-3M melanoma, -29.2% (active). The growth in the assay on MDA-MB-231 breast was -20.5% (active); in the assay on RXF 393 renal it was -5.52% (active); in the assay with SF-268 CNS, 8.08% (active); in the assay on SF-295 CNS, -57.8% (active); in the assay with SF-539 CNS, 2.55% (active); in the assay with UACC-257 melanoma, -16.9% (active). Moreover, the figures for the growth in the assay on M14 melanoma and in the assay with HCT-15 colon were 2.42% (active) and 3.56% (active), respectively.
Consider `COC(=O)[C@H](NC(=O)C1(C)CCC[C@]2(C)[C@H]3C[C@H]4C(C(C)C)=C[C@]3(CC[C@@H]12)[C@@H]1C(=O)CCC(=O)[C@@H]14)C(C)C` (stereo not given in full), for which the growth in the assay on NCI-H23 lung is 103%; in the assay on NCI-H322M lung, 96.2%; in the assay with HOP-62 NSCLC it was 99.8%; with NCI-H460 lung it was 113%; with HOP-92 NSCLC, 96.8%; with NCI-H522 lung, 102%. For the same compound, the growth was 94.4% with A549/ATCC NSCLC; 102% in the assay on 786-0 renal; 110% in the assay with COLO 205 colon; 106% in the assay on DU-145 prostate; 96.9% in the assay with K-562 leukemia; 104% in the assay with MALME-3M melanoma. Further, the growth was 90.8% with MDA-MB-231 breast; 105% in the assay with RXF 393 renal; 96.5% in the assay with SF-268 CNS; 94.8% with SF-295 CNS; 100% in the assay with SF-539 CNS; 104% in the assay with UACC-257 melanoma. Besides, the growth with M14 melanoma is 102%; with HCT-15 colon, 95.3%.
On to `O=C(Nc1ccccc1O)c1ccc(-c2ccc(Cl)cc2Cl)o1`, for which the growth is 85% in the assay with NCI-H23 lung; 101% in the assay with NCI-H322M lung; 93.7% with HOP-62 NSCLC; 98.2% with NCI-H460 lung; 80.4% in the assay with HOP-92 NSCLC; 91.4% in the assay with NCI-H522 lung. Further, the growth is 102% in the assay with A549/ATCC NSCLC; 88.2% with 786-0 renal; 90.7% in the assay with COLO 205 colon; 91% in the assay on DU-145 prostate; 47.1% in the assay on K-562 leukemia; 71.4% with MALME-3M melanoma. The growth was 80.4% in the assay on MDA-MB-231 breast; 79.7% in the assay with RXF 393 renal; 77.1% with SF-268 CNS; 68.4% in the assay on SF-295 CNS; 115% with SF-539 CNS; 106% with UACC-257 melanoma. For the same compound, the growth in the assay on M14 melanoma is 90%; with HCT-15 colon, 95.9%.
On to `S=C1NC2(c3ccccc3)CCC(=S)N2c2ccccc21` (stereo not given), for which the growth in the assay with NCI-H23 lung is 103%; with NCI-H322M lung, 95.8%; with HOP-62 NSCLC, 98.2%; in the assay with NCI-H460 lung it was 108%; in the assay on HOP-92 NSCLC it was 99.1%; with NCI-H522 lung it was 90.7%. The growth was 101% in the assay with A549/ATCC NSCLC; 104% with 786-0 renal; 117% in the assay with COLO 205 colon; 115% with DU-145 prostate; 93.6% in the assay on K-562 leukemia; 99.5% in the assay with MALME-3M melanoma. The growth in the assay with MDA-MB-231 breast is 90.9%; in the assay on RXF 393 renal, 116%; in the assay on SF-268 CNS it was 102%; in the assay on SF-295 CNS, 107%; in the assay with SF-539 CNS, 107%; in the assay on UACC-257 melanoma, 110%. Further, the results for the growth in the assay with M14 melanoma and with HCT-15 colon were 103% and 102%, respectively.
Take `CCOc1cccc(/C=N\Nc2nc(=O)cc(C(=O)OC)s2)c1O`: the growth was 85.7% in the assay on NCI-H23 lung; 54.2% with NCI-H322M lung; 85.6% in the assay on HOP-62 NSCLC; 44% in the assay on NCI-H460 lung; 60.1% in the assay with HOP-92 NSCLC; 79.3% with NCI-H522 lung. The growth in the assay on A549/ATCC NSCLC is 63.1%; in the assay with 786-0 renal, 83.9%; with COLO 205 colon, 91.6%; in the assay on DU-145 prostate, 103%; with K-562 leukemia it was 50.8%; in the assay with MALME-3M melanoma, 66.8%. Also, the growth was 78.7% in the assay on MDA-MB-231 breast; 97% in the assay with RXF 393 renal; 76% with SF-268 CNS; 57.5% in the assay on SF-295 CNS; 82.6% with SF-539 CNS; 78.2% in the assay with UACC-257 melanoma. For the same compound, the figures for the growth with M14 melanoma and in the assay with HCT-15 colon were 63.7% and 45.6%, respectively.
As for `CN(C)CCCNCc1ccc(-c2ccc(F)c(Cl)c2)o1`, the growth with NCI-H23 lung was 77.1%; with NCI-H322M lung, 65%; in the assay on HOP-62 NSCLC, 19.2%; in the assay on NCI-H460 lung, -58.4% (active); in the assay with HOP-92 NSCLC, 35.7%; with NCI-H522 lung, 19.5%. The growth in the assay with A549/ATCC NSCLC was -50.5% (active); in the assay on 786-0 renal it was 49.6%; in the assay with COLO 205 colon, -90% (active); in the assay on DU-145 prostate it was 19.7%; in the assay with K-562 leukemia it was -19% (active); with MALME-3M melanoma it was -57.7% (active). For the same compound, the growth was 13.4% with MDA-MB-231 breast; 16% with RXF 393 renal; 53.3% in the assay with SF-268 CNS; -18.3% (active) in the assay on SF-295 CNS; 60.8% with SF-539 CNS; -5.97% (active) with UACC-257 melanoma. Besides, the growth was -80.9% (active) with M14 melanoma and 1.01% (active) with HCT-15 colon.
